Assay results taken from PubChem BioAssay (NCI).
Several values for one entry are separate records, joined by “and”; a condition that tells them apart may be missing. Equal entries are not always repeated. About 83,000 compounds went through this panel and 20% of them were active in at least one assay; those are over-represented in the sample as a whole.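 Single-dose data. Exposure time 48 hours. Values below 10 considered active.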 Activity calls are given as the source filed them.

Assays:
Test in all cases: NCI-60 one-dose screen, 48 h (100 = growth as untreated, 0 = no growth, -100 = all killed)
[1] = system: NCI-H23 lung; details: 10 µM
[2] = system: HOP-92 NSCLC; details: 10 µM
[3] = system: K-562 leukemia; details: 10 µM
[4] = system: RXF 393 renal; details: 10 µM
[5] = system: HCT-15 colon; details: 10 µM
[6] = system: MOLT-4 leukemia; details: 10 µM
[7] = system: SR leukemia; details: 10 µM
[8] = system: SK-OV-3 ovarian; details: 10 µM
[9] = system: T-47D breast; details: 10 µM
[10] = system: MDA-MB-468 breast; details: 10 µM unless noted
[11] = system: MDA-MB-231 breast; details: 10 µM
[12] = system: M14 melanoma; details: 10 µM
[13] = system: SNB-19 CNS; details: 10 µM
[14] = system: LOX IMVI melanoma; details: 10 µM
[15] = system: OVCAR-8 ovarian; details: 10 µM
[16] = system: HS 578T breast; details: 10 µM
[17] = system: SW-620 colon; details: 10 µM
[18] = system: SK-MEL-28 melanoma; details: 10 µM
[19] = system: UO-31 renal; details: 10 µM
[20] = system: CAKI-1 renal; details: 10 µM

Measured: growth

C#CC[Se]C(=O)c1ccc2n[se]nc2c1
active: [3] 4.82% | [7] 3.84%
inactive: [1] 77% | [2] 77% | [4] 70.8% | [5] 25.8% | [6] 22.9% | [8] 95.4% | [9] 62.9% | [10] 25.9%

COC(=O)C[C@](O)(CCCC(C)C)C(=O)O[C@H]1C(OC)=C[C@@]23CCCN2CCc2cc4c(cc2[C@@H]13)OCO4
active: [1] -25% | [3] 3.55% | [11] 7.43% | [4] -8.52% | [12] -46.4% | [13] -27.7% | [14] -66.6% | [6] 1.41% | [7] -24.8% | [15] -21.3% | [16] -4.94% | [9] 2.21% | [17] -10.5% | [10] -27.4%

O=C(NCCCCC(c1ccc(F)cc1)c1ccc(F)cc1)Nc1ccc([N+](=O)[O-])c(C(F)(F)F)c1
inactive: [13] 17.1% | [18] 16.5%
active: [1] -10.2% | [2] -36.2% | [11] -70% | [4] -41.3% | [12] -23.1% | [14] -73.8% | [8] -33% | [16] -3.33% | [9] -10.4% | [17] 8.81% | [10] -31.7%

C=CCN=C([Se])NC(=O)c1ccc2c(c1)OCO2
inactive: [2] 151% | [3] 107% | [11] 103% | [4] 128% | [12] 86.8% | [14] 104% | [18] 111% | [19] 115% | [20] 118% | [6] 107% | [7] 93.1% | [8] 45.1% | [16] 99.3% | [9] 96.6% | [17] 111%

O=C(/C=C/c1ccco1)c1nc2ccccc2n1Cc1ccc(Br)cc1
inactive: [1] 27.4%
active: [2] 3.99% | [3] 7% | [4] -1.81% | [5] 9.97% | [6] 3.6% | [7] 4.72% | [10] -14.5%

O=C(/C=C/c1ccc(Br)cc1)c1nc2ccccc2n1Cc1ccc(Br)cc1
active: [1] -36.3% | [2] -11.1% | [3] 0.898% | [4] -82% | [12] -26.7% | [6] -4.04% | [7] -13.9% | [15] -18% | [9] 1.99% | [10] -74.3%

O=C([Se]C1C=CCCC1)c1ccc(C(=O)[Se]C2C=CCCC2)s1 (stereo unspecified)
active: [1] -74% | [2] -39.7% | [3] 6.15% | [4] -92% | [12] -81.2% | [20] -61.6% | [6] 0.117% | [7] -33% | [8] -97.5% | [9] -48.1% | [10] -95.7%

COC(=O)C[C@](O)(CCC(C)C)C(=O)O[C@H]1C(OC)=C[C@@]23CCCN2CCc2cc4c(cc2[C@@H]13)OCO4
active: [1] -54.3% | [3] 4.01% | [11] -30.3% | [4] -30.5% | [12] -76.4% | [5] -29.7% | [14] -82.4% | [18] -32.9% | [19] -25.3% | [6] -5.07% | [7] -26.7% | [16] -25.8% | [17] -27.9% | [10] -39.7%

O=C(/C=C/c1ccc(Cl)cc1)c1nc2ccccc2n1Cc1ccc(Br)cc1
inactive: [1] 61.9% | [2] 40.2% | [3] 13.6% | [4] 37.6% | [12] 65.4% | [13] 65.9% | [18] 80.1% | [20] 57.4% | [8] 94.7% | [9] 28%
active: [6] -0.283% | [7] 5.41% | [10] 9.05%

Cc1c2oc3c(C)ccc(C(=O)N[C@@H]4C(=O)N[C@H](C(C)C)C(=O)N5CCC[C@H]5C(=O)N(C)CC(=O)N(C)[C@@H](C(C)C)C(=O)OC4C)c3nc-2c(C(=O)N[C@@H]2C(=O)N[C@H](C(C)C)C(=O)N3CC(=O)C[C@H]3C(=O)N(C)CC(=O)N(C)[C@@H](C(C)C)C(=O)OC2C)c(N)c1=O (stereo partly specified)
active: [1] -38.9% | [2] -17.7% | [11] 1.92% | [4] -78.8% | [14] -0.489% | [18] -27.8% | [20] 8.23% | [15] 0.349% | [8] 7.97% | [16] 5.64% | [9] -5% | [17] 6.93% | [10] -37.7%

O=C(/C=C/c1ccc(Cl)cc1)c1nc2ccccc2n1Cc1ccc(F)cc1
inactive: [1] 33.4% | [2] 16.7% | [4] 19% | [13] 25% | [19] 31.4% | [8] 78.1%
active: [3] 5.25% | [5] -1.45% | [6] -0.463% | [7] -8.72% | [10] -5.26%

CC1=C(CCC=NNC(N)=O)C2=C(C)C3(CC3)[C@@](C)(O)C(=O)C2=C1
active: [1] -78.2% | [2] -11.3% | [11] -59.7% | [4] -80.8% | [14] -71.9% | [19] -65.2% | [16] -24.5% | [17] -20.7% | [10] -81.5% and -65.8%
